According to PubChem BioAssay (NCI):
This is part of a sample that, as a whole, favours compounds with a hit. Of some 79,000 tested, about 15% had one in any assay. Values without a mark were called inactive. Activity calls are given as the source filed them. Rule as the data show it: active = growth inhibition above about 70%; inactive = the rest.

Legend:
[1] = NCI Yeast Anticancer Drug Screen. Data for the wt1 strain (AID 149);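 also: 0% = growth of vehicle-treated wt1 cultures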; settings: S. cerevisiae wt1 strain (SPY 50644) growth inhibition, hits give high values
How it was run: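 Growth inhibition read against vehicle controls after compound exposure of the wt1 yeast strain.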

[2] = NCI Yeast Anticancer Drug Screen. Data for the rad50EPP+ strain (AID 151);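 also: 0% = growth of vehicle-treated control cultures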; settings: S. cerevisiae rad50 mutant strain, hits give high values
How it was run: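 Exposing the rad50EPP+ strain to each compound, growth was compared with vehicle-only cultures to give inhibition.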

[3] = NCI Yeast Anticancer Drug Screen. Data for the mgt1 strain (AID 153); settings: S. cerevisiae mgt1 mutant growth inhibition, hits give high values
How it was run: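 Genetically defined yeast (mgt1) treated with compound; inhibition of growth expressed against vehicle-treated controls.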

[4] = NCI Yeast Anticancer Drug Screen. Data for the rad50 strain (AID 155);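 also: 0% = growth of vehicle-only cultures of the same strain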; settings: S. cerevisiae rad50 strain growth inhibition, hits give high values
How it was run: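 Readout: growth inhibition relative to vehicle-treated cultures. Compound exposure was carried out in a genetically defined yeast strain deficient in DNA damage repair.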

[5] = NCI Yeast Anticancer Drug Screen. Data for the mec2-1 strain (AID 157); settings: S. cerevisiae mec2-1 strain, hits give high values
How it was run: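 Readout is yeast growth inhibition, normalised to vehicle-treated controls, in the mec2-1 strain exposed to compound.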

[6] = NCI Yeast Anticancer Drug Screen. Data for the rad14 strain (AID 159);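 also: 0% = growth of vehicle-treated control cultures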; settings: S. cerevisiae rad14 strain growth inhibition, hits give high values
How it was run: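 Growth inhibition vs vehicle controls; genetically altered yeast strain (DNA damage repair defect) treated with test compounds.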

[7] = NCI Yeast Anticancer Drug Screen. Data for the sgs1 mgt1 strain (AID 161);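 also: 0% = growth of cultures given vehicle only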; settings: S. cerevisiae sgs1 mgt1 strain, hits give high values
How it was run: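 This yeast growth screen uses a strain with defined DNA-repair lesions; compound-treated growth is compared with vehicle-treated growth.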

[8] = NCI Yeast Anticancer Drug Screen. Data for the CLN2oe strain (AID 163);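 also: 0% = growth of vehicle-only control cultures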; settings: S. cerevisiae CLN2oe strain, hits give high values
How it was run: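 Values reflect how much compound exposure reduced yeast growth, referenced to vehicle-exposed cells. Assay organism is a strain with a defined genetic change affecting cell-cycle control.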

[9] = NCI Yeast Anticancer Drug Screen. Data for the cln2 rad14 strain (AID 165);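 also: 0% = growth equal to vehicle treated cultures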; settings: S. cerevisiae cln2 rad14 strain, hits give high values
How it was run: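 Relative to vehicle controls, growth inhibition of compound-treated cln2 rad14 yeast was recorded.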

[10] = NCI Yeast Anticancer Drug Screen. Data for the bub3 strain (AID 167); settings: S. cerevisiae bub3 mutant strain, hits give high values
How it was run: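 Readout: yeast growth inhibition, expressed relative to vehicle-only wells. The test organism is a mutant strain from a panel with lesions in DNA repair or checkpoint genes.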

[11] = NCI Yeast Anticancer Drug Screen. Data for the wt2 strain (AID 169);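 also: 0% = growth of vehicle-treated yeast cultures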; settings: S. cerevisiae wt2 strain growth inhibition, hits give high values
How it was run: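 Values express reduction in yeast growth under compound treatment, referenced to vehicle-treated cells.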

[12] = NCI Yeast Anticancer Drug Screen. Data for the mlh1 strain (AID 171);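 also: 0% = growth of vehicle-treated control cultures of the same strain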; settings: S. cerevisiae mlh1 strain growth inhibition, hits give high values
How it was run: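 Steps: expose the defined-mutant yeast strain to compound; expose a parallel culture to vehicle; measure growth; express compound effect as inhibition relative to the vehicle culture.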

[13] = NCI Yeast Anticancer Drug Screen. Data for the sgs1 strain (AID 173);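 also: 0% = growth of vehicle-only control cultures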; settings: S. cerevisiae sgs1 mutant, hits give high values
How it was run: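 Treat defined-mutant yeast with compound; measure growth; calculate inhibition relative to vehicle-treated cells.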

[14] = NCI Yeast Anticancer Drug Screen. Data for the mlh1 rad18 strain (AID 175); settings: S. cerevisiae mlh1 rad18 strain growth inhibition, hits give high values
How it was run: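 Test agents were incubated with a yeast strain of defined genotype (DNA damage repair defect). Inhibition of growth was derived by comparison with vehicle-exposed cultures.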

[15] = NCI Yeast Anticancer Drug Screen. Data for the rad18 strain (AID 177); settings: S. cerevisiae rad18 mutant growth inhibition, hits give high values
How it was run: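 A genetically defined yeast mutant impaired in DNA damage repair was treated with test compounds, then its growth was measured against cultures receiving vehicle alone.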

[16] = at 5.0 µM (retest, dose inferred, filed as 0.5)
[17] = at 50.0 µM (retest, dose inferred, filed as 5.0)

## Oc1ccc(-c2nc(-c3ccc(F)cc3)c(-c3ccc4ccccc4n3)[nH]2)cc1
[1]; at 1.2 µM
  growth inhibition: -60%
[1]; at 3.7 µM
  growth inhibition: -54%
[1]; at 11.0 µM
  growth inhibition: 64%
[1]; at 33.0 µM
  growth inhibition: 18%
[1]; at 100.0 µM
  growth inhibition: 94% (active)
[2]; at 1.2 µM
  growth inhibition: -43%
[2]; at 3.7 µM
  growth inhibition: -37%
[2]; at 11.0 µM
  growth inhibition: -26%
[2]; at 33.0 µM
  growth inhibition: -16%
[2]; at 100.0 µM
  growth inhibition: -18%
[3]; at 1.2 µM
  growth inhibition: -28%
[3]; at 3.7 µM
  growth inhibition: -31%
[3]; at 11.0 µM
  growth inhibition: 81% (active)
[3]; at 33.0 µM
  growth inhibition: 97% (active)
[3]; at 100.0 µM
  growth inhibition: 92% (active)
[4]; at 1.2 µM
  growth inhibition: -31%
[4]; at 3.7 µM
  growth inhibition: -44%
[4]; [16]
  growth inhibition: 19%
[4]; at 11.0 µM
  growth inhibition: 76% (active)
[4]; at 33.0 µM
  growth inhibition: 97% (active)
[4]; [17]
  growth inhibition: 54%
[4]; at 50.0 µM
  growth inhibition: 90.5% (active)
[4]; at 100.0 µM
  growth inhibition: 94% (active)
[5]; at 1.2 µM
  growth inhibition: -40%
[5]; at 3.7 µM
  growth inhibition: -27%
[5]; [16]
  growth inhibition: 16%
[5]; at 11.0 µM
  growth inhibition: 69%
[5]; at 33.0 µM
  growth inhibition: 98% (active)
[5]; [17]
  growth inhibition: 63%
[5]; at 50.0 µM
  growth inhibition: 93% (active)
[5]; at 100.0 µM
  growth inhibition: 96% (active)
[6]; at 1.2 µM
  growth inhibition: -51%
[6]; at 3.7 µM
  growth inhibition: -49%
[6]; at 11.0 µM
  growth inhibition: -6%
[6]; at 33.0 µM
  growth inhibition: 94% (active)
[6]; at 100.0 µM
  growth inhibition: 91% (active)
[7]; [16]
  growth inhibition: 0%
[7]; [17]
  growth inhibition: -41%
[7]; at 50.0 µM
  growth inhibition: 92.2% (active)
[8]; at 1.2 µM
  growth inhibition: -5%
[8]; at 3.7 µM
  growth inhibition: -8%
[8]; at 11.0 µM
  growth inhibition: 93% (active)
[8]; at 33.0 µM
  growth inhibition: 98% (active)
[8]; at 100.0 µM
  growth inhibition: 94% (active)
[9]; [16]
  growth inhibition: 13%
[9]; [17]
  growth inhibition: -33%
[9]; at 50.0 µM
  growth inhibition: 90.6% (active)
[10]; at 1.2 µM
  growth inhibition: -32%
[10]; at 3.7 µM
  growth inhibition: -20%
[10]; [16]
  growth inhibition: 5%
[10]; at 11.0 µM
  growth inhibition: 96% (active)
[10]; at 33.0 µM
  growth inhibition: 98% (active)
[10]; [17]
  growth inhibition: -31%
[10]; at 50.0 µM
  growth inhibition: 91.8% (active)
[10]; at 100.0 µM
  growth inhibition: 90% (active)
[11]; at 1.2 µM
  growth inhibition: -56%
[11]; at 3.7 µM
  growth inhibition: -40%
[11]; at 11.0 µM
  growth inhibition: 96% (active)
[11]; at 33.0 µM
  growth inhibition: 96% (active)
[11]; at 100.0 µM
  growth inhibition: 93% (active)
[12]; at 1.2 µM
  growth inhibition: -44%
[12]; at 3.7 µM
  growth inhibition: -37%
[12]; at 11.0 µM
  growth inhibition: 36%
[12]; at 33.0 µM
  growth inhibition: 98% (active)
[12]; at 100.0 µM
  growth inhibition: 94% (active)
[13]; at 1.2 µM
  growth inhibition: -34%
[13]; at 3.7 µM
  growth inhibition: -38%
[13]; at 11.0 µM
  growth inhibition: 97% (active)
[13]; at 33.0 µM
  growth inhibition: 98% (active)
[13]; at 100.0 µM
  growth inhibition: 90% (active)
[14]; [16]
  growth inhibition: 27%
[14]; [17]
  growth inhibition: 70% (active)
[14]; at 50.0 µM
  growth inhibition: 85.8% (active)
[15]; at 1.2 µM
  growth inhibition: -28%
[15]; at 3.7 µM
  growth inhibition: -36%
[15]; at 11.0 µM
  growth inhibition: 96% (active)
[15]; at 33.0 µM
  growth inhibition: 97% (active)
[15]; at 100.0 µM
  growth inhibition: 94% (active)

## Nc1n[n+]([O-])c2ccc(Cl)cc2[n+]1[O-]
[1]; at 1.2 µM
  growth inhibition: 8%
[1]; at 3.7 µM
  growth inhibition: 13%
[1]; at 11.0 µM
  growth inhibition: 31%
[1]; at 33.0 µM
  growth inhibition: 62%
[1]; at 100.0 µM
  growth inhibition: 84% (active)
[3]; at 1.2 µM
  growth inhibition: 1%
[3]; at 3.7 µM
  growth inhibition: 27%
[3]; at 11.0 µM
  growth inhibition: 36%
[3]; at 33.0 µM
  growth inhibition: 80% (active)
[3]; at 100.0 µM
  growth inhibition: 95% (active)
[4]; at 1.2 µM
  growth inhibition: 60%
[4]; at 3.7 µM
  growth inhibition: 79% (active)
[4]; [16]
  growth inhibition: 65%
[4]; at 11.0 µM
  growth inhibition: 88% (active)
[4]; at 33.0 µM
  growth inhibition: 92% (active)
[4]; [17]
  growth inhibition: 95% (active)
[4]; at 50.0 µM
  growth inhibition: 96.8% (active)
[4]; at 100.0 µM
  growth inhibition: 94% (active)
[5]; at 1.2 µM
  growth inhibition: 9%
[5]; at 3.7 µM
  growth inhibition: 22%
[5]; [16]
  growth inhibition: 15%
[5]; at 11.0 µM
  growth inhibition: 57%
[5]; at 33.0 µM
  growth inhibition: 83% (active)
[5]; [17]
  growth inhibition: 91% (active)
[5]; at 50.0 µM
  growth inhibition: 78% (active)
[5]; at 100.0 µM
  growth inhibition: 93% (active)
[6]; at 1.2 µM
  growth inhibition: 12%
[6]; at 3.7 µM
  growth inhibition: 32%
[6]; at 11.0 µM
  growth inhibition: 71% (active)
[6]; at 33.0 µM
  growth inhibition: 89% (active)
[6]; at 100.0 µM
  growth inhibition: 96% (active)
[7]; [16]
  growth inhibition: 48%
[7]; [17]
  growth inhibition: 91% (active)
[7]; at 50.0 µM
  growth inhibition: 93.2% (active)
[8]; at 1.2 µM
  growth inhibition: 6%
[8]; at 3.7 µM
  growth inhibition: 32%
[8]; at 11.0 µM
  growth inhibition: 55%
[8]; at 33.0 µM
  growth inhibition: 84% (active)
[8]; at 100.0 µM
  growth inhibition: 95% (active)
[9]; [16]
  growth inhibition: 19%
[9]; [17]
  growth inhibition: 93% (active)
[9]; at 50.0 µM
  growth inhibition: 76.7% (active)
[10]; at 1.2 µM
  growth inhibition: 0%
[10]; at 3.7 µM
  growth inhibition: 15%
[10]; [16]
  growth inhibition: 24%
[10]; at 11.0 µM
  growth inhibition: 44%
[10]; at 33.0 µM
  growth inhibition: 81% (active)
[10]; [17]
  growth inhibition: 93% (active)
[10]; at 50.0 µM
  growth inhibition: 82.8% (active)
[10]; at 100.0 µM
  growth inhibition: 90% (active)
[11]; at 1.2 µM
  growth inhibition: 8%
[11]; at 3.7 µM
  growth inhibition: 30%
[11]; at 11.0 µM
  growth inhibition: 57%
[11]; at 33.0 µM
  growth inhibition: 85% (active)
[11]; at 100.0 µM
  growth inhibition: 95% (active)
[12]; at 1.2 µM
  growth inhibition: 15%
[12]; at 3.7 µM
  growth inhibition: 38%
[12]; at 11.0 µM
  growth inhibition: 70% (active)
[12]; at 33.0 µM
  growth inhibition: 93% (active)
[12]; at 100.0 µM
  growth inhibition: 96% (active)
